Experimental data published in PubChem BioAssay (NCI).
The panel holds about 79,000 compounds, 15% with a hit somewhere; the sample as a whole holds those more often. Calls of active or inactive are those of the source. No stated cut-off is given here; in the data, active means growth inhibition above about 70%; inactive means the rest.

Experiment: NCI Yeast Anticancer Drug Screen. Data for the mec2-1 strain (AID 157)
Settings: S. cerevisiae mec2-1 strain, at 50.0 µM (retest, dose inferred, filed as 5.0), stronger effect = higher value
How it was run: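 Mutant yeast (mec2-1) grown with compound; growth inhibition relative to vehicle control reported.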

SMILES | growth inhibition
S=C(S)NN1CCOCC1 | -4% (inactive)
COc1cc2c3c(cccc3c1)C(=O)N(CCN(C)C)C2=O | 11% (inactive)
COC(=O)C1=C(C)NC(C)=C(C(=O)OCCCN2CCC(c3ccccc3)(c3ccccc3)CC2)C1c1cccc([N+](=O)[O-])c1 (stereo not given) | 98% (active)
c1ccc2c(c1)Oc1cccc3cccc-2c13 | 99% (active)
CN(C)CCOc1ccc2c(c1)C/C(=C/c1ncc([N+](=O)[O-])n1C)C2=O | 95% (active)
Cc1ccc(CCC2=CCCc3c2ccc2ccccc32)cc1 | 31% (inactive)
CNC(=O)OCc1c(COC(=O)NC)c(-c2ccc(Cl)c(Cl)c2)n2c1CCC2 | 98% (active)
Clc1ccccc1C1OC1c1ccccc1Cl (stereo not given) | 99% (active)
O=[N+]([O-])c1cc(CCl)ccc1CCl | 97% (active)
O=C1C=CC(=O)c2c(O)c(Nc3ccc(OC(F)(F)F)cc3)c(Cl)c(O)c21 | 79% (active)
S=c1[nH]nc(Nc2ccc(Cl)cc2)s1 | 93% (active)
Cn1ccnc1Oc1ccc(Cl)cc1 | 26% (inactive)
BrCc1cccc2ccc3cccc(CBr)c3c12 | 97% (active)
O=C1c2ccccc2-c2nc3ccccc3nc21 | 98% (active)
CCCCCCCCCCCCCCCCCCNC | 95% (active)
Oc1ccc(NCn2c(=S)sc3ccccc32)cc1 | 100% (active)
O=C1C2CC[C@@H]3C(=O)C(Cl)(Cl)[C@@H]3CCC2C1(Cl)Cl (stereo not given in full) | 49% (inactive)
CC[n+]1ccc2c(C)c3[nH]c4ccc(O)cc4c3c(C)c2c1 | 16% (inactive)
Cc1ccc(-n2cc(-c3ccc(Cl)cc3)c(C#N)c2N)cc1 | 43% (inactive)
CC(=O)[O][Bi]([c]1ccccc1)[c]1ccccc1 | 95% (active)

SMILES | growth inhibition
CC1=C(SCCO)C(=O)c2ccccc2C1=O | 80% (active)
C/C(=N\O)C1CC2C=C(C#N)C1N(Cc1ccccc1)C2 (stereo not given) | -13% (inactive)
CC(Br)C(=O)c1ccc2cc(Br)c3ccccc3c2c1 (stereo not given) | 12% (inactive)
Nc1nc(-c2cccnc2)cc(-c2cc(-c3cccnc3)nc(N)n2)n1 | 33% (inactive)
CC(C)=CC(=O)O[C@@H]1CC(C)(C)CC2C3=CCC4[C@]56CC[C@](O)(OC5)C(C)(C)C6CC[C@@]4(C)C3(C)CC[C@]21C(=O)O (stereo not given in full) | 87% (active)
CCC(C)COC(=O)c1ccc(N=Cc2ccc(C=Nc3ccc(C(=O)OCC(C)CC)cc3)cc2)cc1 (stereo not given) | 13% (inactive)
Oc1cccc2c(Cl)ccnc12 | 99% (active)
O=C(O)c1cccc(-c2c3ccc(=O)cc-3oc3cc(O)ccc23)c1 | 99% (active)
CN(CCc1ccccn1)c1ccc2c(c1)Cc1ccccc1-2 | 1% (inactive)
Cc1cc(S(=O)(=O)/N=C(/NN)NNc2cccc(C(F)(F)F)n2)c(S)cc1Cl | 8% (inactive)
O=C1C2C(C(=O)N1c1ccc(OCc3ccccc3)cc1)C1c3ccccc3C2C2CCCCN21 (stereo not given) | 19% (inactive)
Nc1ccccc1CC(O)C(=O)O (stereo not given) | 74% (active)
O=C(O)C1CCCCC1c1c2ccc(=O)c(O)c-2oc2c(O)c(O)ccc12 (stereo not given) | 80% (active)
Cc1ccc2ccc(O)cc2c1 | 95% (active)
O=C1C(=O)c2ccccc2C=C1[N+](=O)[O-] | 13% (inactive)
COC(=O)c1ccc(NCC2=CC(=O)C=CC2=O)cc1O | 98% (active)
C(CCSC1=NCCN1)CSC1=NCCN1 (tested in a mixture with another compound) | 99% (active)
N#Cc1c(N)[nH]c2ccc(Sc3ccccc3)cc12 | -6% (inactive)
CCNc1nnc(CSc2nc(-c3ccccc3)c(-c3ccccc3)[nH]2)s1 | 93% (active)
CC[C@@]1(O)C(=O)OCc2c1cc1n(c2=O)Cc2cc3c(N)cccc3nc2-1 | 5% (inactive)
